Hits are enriched below; roughly 1.4% of the tested compounds scored in any of these assays.
CCHF vOTU inh: CCHFV vOTU protease inhibition; Pep-AMC fluorescence; inhibition, % at 11.5 µM; actives 0.55% (n = 370,000); AID 651958; in the data active means inhibition above about 30%
MazF activator: activators of E. coli MazEF toxin-antitoxin RNase; FAM/BHQ RNA-DNA oligo cleavage fluorescence, 5 h; activation, % at 20 µM; actives 0.32% (n = 350,000); in the data active means activation above about 50%
Target sequence (P0AE70 whole entry, looked up): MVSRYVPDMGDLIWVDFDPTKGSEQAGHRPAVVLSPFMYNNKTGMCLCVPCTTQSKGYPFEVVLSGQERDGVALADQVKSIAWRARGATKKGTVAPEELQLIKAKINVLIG
SARS 3CLpro inh: SARS-CoV 3CLpro protease inhibition; inhibition, % at 6 µM; P0C6X7; recombinant SARS-CoV 3CLpro, quenched FRET peptide cleavage; actives 0.14% (n = 290,000); in the data active means inhibition above about 12%
DUSP3 inh: inhibitors of human VHR1 phosphatase (DUSP3); P51452; recombinant VHR phosphatase, pNPP absorbance; inhibition, % at 13.3 µM; actives 0.52% (n = 290,000); in the data active means inhibition above about 50%
Target sequence (P51452 whole entry, looked up): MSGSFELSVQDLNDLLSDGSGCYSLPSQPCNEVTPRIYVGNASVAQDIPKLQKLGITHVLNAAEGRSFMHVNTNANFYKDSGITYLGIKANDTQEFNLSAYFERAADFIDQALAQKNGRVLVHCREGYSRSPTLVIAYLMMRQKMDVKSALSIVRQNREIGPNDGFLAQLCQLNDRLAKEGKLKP
BJeLR lethal: BJeLR cell viability loss | actives 0.17% (n = 300,000) | inhibition, % (test concentration not listed) | AID 1554 | BJeLR (HRASV12) viability, CellTiter-Glo ATP luminescence, 48 h; in the data active means inhibition above about 50%
Hits are given with their value; – = inactive; · = not tested or not shown; + = active, no number.

SMILES	CCHF vOTU inh	MazF activator	SARS 3CLpro inh	DUSP3 inh	BJeLR lethal
CCOC(=O)CC[C@H]1CC[C@]2(CCCN(Cc3ccccc3)C2)O1	–	·	·	·	·
CC1CCCCN1CCCNC(=O)c1nn(C)c2c1CS(=O)(=O)c1ccccc1-2 (stereo not drawn)	–	–	–	59	–
Nc1c(C(=O)NCC(O)c2ccccc2)cnn1-c1ccccc1 (stereo not drawn)	–	·	·	·	·
C=CCN1C(=O)[C@H](CC(=O)NCC23CC4CC(CC(C4)C2)C3)[C@@]2(C(=O)OC)CCCCC=C12	–	·	·	·	·
CCOC(=O)N1C2CCC(C2)N1C(=O)OCC	–	–	·	·	·
Cc1ccc(CN2CCN(CCCc3ccccc3)CC2CCO)cc1 (stereo not drawn)	–	–	–	–	–
CC(NC(=O)CN1CCN(c2ccccc2F)CC1)c1ccccc1 (stereo not drawn)	–	–	–	–	–
CCCCCCNC(=O)O[C@H]1Cn2c(=O)n(CCCCCC)c(=O)n2[C@@H]2CN(S(=O)(=O)c3ccc(C)cc3)C[C@]12O	–	–	·	·	·
CC(=O)c1ccc(-c2cc(C(C)=O)c3n(c2=O)CCC3)cc1	–	·	·	·	·
Cn1cc(-c2cccc3[nH]cc(-c4ccccc4)c23)c2ccccc21	–	·	·	·	·
Clc1ccc(-c2nnc3sc(-c4ccc(Br)o4)nn23)cc1	–	+	–	–	·
Cc1ccc2ncnc(Nc3ccccc3)c2c1	–	–	–	–	–
Cc1ccc2c(C(=O)CN3CCCCC3CCO)c(C)[nH]c2c1 (stereo not drawn)	–	–	–	–	–
CC1(C)Cc2c(sc3ncn4nnnc4c23)CO1	·	·	·	52	·
O=C(NCc1ccc(F)cc1)C1CCCN1C(=O)Nc1ccccc1 (stereo not drawn)	–	–	–	59	–
CCN(CC)CCCNC(=O)c1cn(C(C)c2ccccc2)nn1 (stereo not drawn)	–	·	·	·	·
Cc1ccc(-c2onc3ccc(C(=O)/C=C/N(C)C)cc23)cc1	–	–	–	–	–
COc1ccccc1Nc1nc2ccc(C)cc2cc1C#N	–	78	–	–	–
CN(C1CCCCC1)C(CNS(=O)(=O)c1ccccc1)c1ccccc1 (stereo not drawn)	–	–	–	53	–
CCOC(=O)/C(C#N)=N\Nc1cc(Cl)ccc1OC	–	326	–	–	–
CCOC(=O)c1ccc(NC(=O)CN2C(=O)CSCC2=O)cc1	–	–	–	–	–
CSc1nc(-c2ccc(N(C)C)cc2)c(C#N)c(=O)n1C	–	136	–	–	–
CC[C@]12c3[nH]c4ccc(OC)cc4c3CCN1C(=O)C(CC(=O)NCCCOC)C[C@@H]2C(=O)N1CCN(C(=O)C2CC2)CC1 (stereo partly drawn)	–	75	·	·	·
CCOC(=O)N1C2C=CC(C2)N1C(=O)OCC	–	157	·	·	·
N#C/C(=C\c1ccccc1)C(=O)NC1CC1	–	–	–	53	–
SMILES	CCHF vOTU inh	MazF activator	SARS 3CLpro inh	DUSP3 inh	BJeLR lethal
CC1(C)Cc2c(cnn2-c2ccc(F)cc2)C(NC(=O)CCC(F)(F)F)C1 (stereo not drawn)	–	–	–	59	–
O=C(O)COc1ccccc1/C=N/NC(=O)Cc1ccccc1	–	–	–	–	–
OCCC1CN(CCCc2ccccc2)CCN1Cc1ccc(F)cc1 (stereo not drawn)	–	–	–	56	–
CCN1/C(=C/c2ccc3cccc(C)c3[n+]2CC)Sc2ccccc21	–	73	–	–	–
COc1ccc(-c2noc(C3CCCN(C(=O)Nc4ccc(C)c(F)c4)C3)n2)cc1 (stereo not drawn)	–	·	·	·	·
CCCC[C@H]1C2CC(OC(=O)Nc3ccc(C#N)cc3)C(C2)[C@H]2CCCCN21 (stereo partly drawn)	–	·	·	·	·
CCCCCCCCCn1cc(C(C)=O)c(=O)[nH]c1=O	–	–	–	50	–
Cn1c(N)c(C(=O)CCc2ccccc2)c(=O)n(C)c1=O	–	·	·	·	·
COC(=O)C[C@@H]1CC[C@H]2[C@@H](COc3ccc(NC(=O)Nc4ccccc4C)cc3C(=O)N2C)O1	–	·	·	·	·
COCCCNC(=S)N(CCO)Cc1cc2cc3c(cc2[nH]c1=O)OCO3	–	–	–	52	–
C#CCN1C(=O)S/C(=C\c2cc3c(cc2OC)OCO3)C1=O	–	196	–	–	–
C[C@H]1O[C@@H](OC2CC[C@]3(C=O)[C@H]4CC[C@]5(C)[C@@H](C6=CC(=O)OC6)CC[C@]5(O)[C@@H]4CC[C@]3(O)C2)CC2OC(C)(C)OC21 (stereo partly drawn)	–	–	–	–	69
O=C(Nc1c(-c2ccccc2)nc2ncccn12)c1ccc(F)cc1	–	·	·	·	·
Cc1cc(-c2n[nH]c(=S)n2N=Cc2cccc(OCc3ccccc3)c2)n[nH]1	–	·	·	·	·
Cc1ccc(C)c(OCC(=O)Nc2cc(C(=O)O)cc(C(=O)O)c2)c1	–	–	–	53	–
C=CC[n+]1c(/C=C2\C=Cc3cc(C)ccc3N2CC)ccc2ccccc21	–	–	–	–	–
COc1ccc(Cn2cc(COC(=O)N3CCCC3)nn2)cc1	–	·	·	·	·
O=C(NCc1cccnc1)c1ccc(NC(=O)c2cccc([N+](=O)[O-])c2)cc1	–	–	–	–	79
Cc1ccc(CNC(=O)CN2C(=O)NC(C)(c3ccccc3Cl)C2=O)cc1 (stereo not drawn)	–	–	–	53	–
CCCCc1c(-c2ccccc2OC)ncn1CCc1ccccc1OC	–	·	·	·	·
Cc1ccc(CN2CCCN(Cc3ccc(F)cc3Cl)S2(=O)=O)cc1	–	–	–	53	–
Cc1ccc(C(C)CCN2CCC(n3nccc3NC(=O)c3ccccc3)CC2)o1 (stereo not drawn)	–	–	–	53	–
CN(C)c1ccc(-[n+]2c(-c3ccccc3)cc(-c3ccccc3)cc2-c2ccccc2)cc1	–	–	–	–	56
Cc1ccc(S(=O)(=O)c2cc3c(=O)n4ccccc4nc3n(CCc3ccccc3)c2=N)cc1	–	72	–	–	–
O=S1(=O)c2c(cccc2N2CC[C@@H](O)C2)OCCCN1C1CC1	–	·	·	·	·
O=C(OCCN1CCN(C2CN(Cc3cn(Cc4ccccc4Cl)nn3)S(=O)(=O)C2)CC1)c1cccs1 (stereo not drawn)	–	·	·	·	·
Cc1ccc(NC(=O)CS(=O)CC(=O)Nc2ccccc2-c2ccc(C)o2)cc1 (stereo not drawn)	–	300	–	–	–
COC(=O)c1ccccc1Nc1ccccc1	34	–	–	–	–
